Compound activity: PubChem BioAssay, The Scripps Research Institute Molecular Screening Center
DAX1 inh-1 = blocks DAX1 repression of SF-1 activated StAR promoter; HEK293T StAR-luciferase reporter, SF-1/DAX-1 repression relief; 370,000 tested, 1.1% active; inhibition, % at 6.8 µM;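 active means inhibition above the mean over all tested compounds plus 3 SD, cut at about 3.6% in these data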;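 further: 0% = DAX-1 cells with DMSO and 100% = cells lacking DAX-1 with DMSO; higher inhibition means more luminescence from relief of DAX-1 repression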
hcDAF-12 act = activates DAF-12 receptor from parasite H. contortus; HEK293 hcDAF-12 lit1-tk-luc reporter, luminescence; 0% DMSO, 100% Δ7-dafachronic acid; activation, % at 6.8 µM; 370,000 tested, 1.4% active;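 active means activation above the mean of all tested compounds plus 3 SD, cut at about 5.5% in these data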;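 further: 100% = response to 3 µM Δ7-dafachronic acid high control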
ssDAF-12 act = S. stercoralis DAF-12 activation, primary screen; HEK293 ssDAF-12/GRIP1 lit1-tk-luc reporter, luminescence; % of 3 µM dafachronic acid response; activation, % at 6.8 µM; 370,000 tested, 1% active; AID 652126;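 active means activation above the mean over all tested compounds plus 3 SD, cut at about 0.9% in these data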;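 further: 0% = DMSO-only wells and 100% = 3 µM delta7-dafachronic acid wells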
AHR act = activates the human aryl hydrocarbon receptor. P35869. 320,000 tested, 2.5% active. AID 2796. AHR-responsive luciferase reporter cells, luminescence. activation, % at 5 µM; in the data active means activation above about 47%;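 further: 0% = vehicle wells and 100% = reference agonist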
DAX1 inh-2 = NR0B1 (DAX1) inhibition. P51843. HEK293 Gal4-DAX1 luciferase reporter, luminescence. inhibition, % at 6.75 µM. 340,000 tested, 0.99% active. AID 504766;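 active means inhibition above the mean over all tested compounds plus 3 SD, cut at about 4.2% in these data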;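 further: 0% = DAX1-transfected cells with DMSO and 100% = empty-vector control cells with DMSO; inhibition shows as a rise in luminescence from relieved DAX1 repression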
Target sequence (P51843 207-470 limits assumed): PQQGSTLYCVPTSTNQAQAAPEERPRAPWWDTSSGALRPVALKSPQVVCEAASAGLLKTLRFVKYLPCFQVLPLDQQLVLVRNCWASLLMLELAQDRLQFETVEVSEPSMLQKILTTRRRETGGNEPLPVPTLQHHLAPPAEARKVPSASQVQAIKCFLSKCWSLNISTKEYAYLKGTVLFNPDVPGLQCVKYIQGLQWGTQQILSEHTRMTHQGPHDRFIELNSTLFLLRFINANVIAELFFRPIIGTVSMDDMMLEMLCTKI
hgDAF12 agonist = hgDAF-12 agonism, primary luciferase screen; 370,000 tested, 1.8% active; HEK293 GAL4-hgDAF12 UAS-luciferase reporter, agonist luminescence; normalized to butyrate control; AID 687014; activation, % at 6.8 µM;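 active means activation above a cutoff set at the mean of all screened compounds plus 3 SD, cut at about 10% in these data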;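 further: 0% = DMSO wells and 100% = sodium butyrate wells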
Starred values were filed as active, the others as inactive; . = no result shown. Only some compounds are listed: those with a hit (about 5.7% of all), similar ones and a draw of the others.

SMILES	DAX1 inh-1	hcDAF-12 act	ssDAF-12 act	AHR act	DAX1 inh-2	hgDAF12 agonist
Cc1ccc(S(=O)(=O)N2CCOC2C(Cl)(Cl)Cl)cc1 (centres undefined)	0	-2	1.2*	0	0	-4
COc1ccc(NC(=O)c2ccccc2C)c(OC)c1	-1	-1	-2	-3	0	0
Cc1cc(C)c(S(=O)(=O)N2CCOC2CNC(=O)C(=O)NCc2ccco2)c(C)c1 (centres undefined)	0	0	-2	4	-1	2
COc1ccc(N/N=C/c2c(C(=O)O)ccc3ccccc23)cc1	-3	-3	-2	13	-4	-10
Cc1ccc2[nH]cc(CCNC(=O)c3ccc4c(c3)OCO4)c2c1	0	-2	-1	9	-1	1
CN(C)CCn1c2c(c(SCC(=O)N3CCc4ccccc43)nc1=O)CCCC2	-1	1	1	3	-1	-1
CCN(CC)C(=O)CSc1ncnc2c(-c3cccs3)nsc12	1	2	0.9*	35	1	2
Cc1ccc(C)n1NC(=O)c1ccccc1[N+](=O)[O-]	0	-1	-1	1	0	3
O=C1Cc2ccccc2C(c2ccc(Br)cc2)N1 (centres undefined)	0	-2	-1	0	-1	-1
Cc1cc2nc(-c3cccc(Br)c3)c(CC3CCCCC3)n2c(C)c1Br	1	2	1.6*	.	.	2
Cc1ccccc1-c1nnc(-c2ccccc2C)o1	0	2	0	8	2	11*
COc1ccccc1CNC(=O)C(=O)NCC1OCCN1C(=O)c1cccs1 (centres undefined)	0	-3	-2	-2	0	3
COc1ccc(NC(=S)Nc2ccc3snnc3c2)cc1	2	3	0	67*	1	5
CC(=O)N1CCN(C(=O)c2ccc(NS(=O)(=O)c3ccc4[nH]c(=O)[nH]c4c3)cc2)CC1	-1	-1	-1	2	0	-1
CCCCOc1ccc(C(=O)NN2C(=O)NC3(CCCCC3)C2=O)cc1OC	1	0	-1	-3	-2	0
CC(=O)N1c2ccc(S(=O)(=O)N3CCCCC3)cc2CC1C(=O)NCc1ccccc1C (centres undefined)	0	1	-1	5	0	0
O=S(=O)(NCc1ccc2c(c1)OCO2)c1ccc(F)cc1	1	-2	-1	0	7.5*	-3
CCOC(=O)/C(C#N)=C/Nc1ccccc1OC(F)(F)F	-1	-1	1.5*	10	.	2
COc1ccc(N2Cc3ccc(OC)c(OC)c3C2=O)cc1	1	2	-1	-6	2	10
C/C(CC(=O)Nc1ccccc1C(F)(F)F)=N\NC(=O)c1cnccn1	1	1	0	4	3	5
COc1ccc(N2CC(C(=O)Nc3nnc(Cc4ccccc4)s3)CC2=O)cc1 (centres undefined)	0	-2	0	1	1	1
C#CCSc1n[nH]c(-c2ccco2)n1	0	1	-1	15	1	2
O=C(COC(=O)c1cc[n+]([O-])cc1)Nc1ccc(SC(F)F)cc1	1	0	1.2*	11	0	1
CCS(=O)(=O)c1ccc2oc(Nc3ccccc3Cl)nc2c1	2	4	0	-1	3	13*
O=C(COC(=O)/C=C/c1ccc2c(c1)OCO2)Nc1ccccc1	1	-1	-1	3	0	3
SMILES	DAX1 inh-1	hcDAF-12 act	ssDAF-12 act	AHR act	DAX1 inh-2	hgDAF12 agonist
CC(C)(C)C(=O)/C=c1\[nH]c(=O)/c(=C\c2ccccc2F)s1	0	0	-2	53*	0	1
CSc1ccc(C#N)cc1NC(=O)c1ccccc1	0	1	-1	15	1	-1
Cc1ccc(N=Nc2c(N)n(-c3ccccc3)[nH]c2=O)cc1	1	5.6*	0	46	3	9
COC1C(O)C(O)C(O)C(O)C1O (centres undefined)	0	0	-1	.	4.9*	0
COc1ccc(CN(C)CC(=O)NC2CCCc3ccccc32)cc1OC (centres undefined)	-1	-2	-2	0	0	0
CC(C)(C)Nc1nc(NCc2cccnc2)nc(N2CCOCC2)n1	1	-1	-1	23	5.9*	-1
O=C(NCc1ccccc1)C(c1cc2ccccc2o1)n1c(=O)c(-c2ccccc2)nc2ccccc21 (centres undefined)	3.8*	4	1	.	.	5
COc1ccccc1C(=O)NC(=S)Nc1ccc(N2CCCC2)cc1	0	-3	-1	85*	-1	2
CCN(c1cccc(C)c1)S(=O)(=O)c1cc(CN2C(=O)c3cccnc3C2=O)ccc1OC	-1	-2	-1	2	0	0
CC(=O)OCC(=O)C1(O)CCC2C3CCC4=CC(=O)CCC4(C)C3C(O)CC21C (centres undefined)	3.7*	0	-1	.	0	-3
O=S(=O)(N/N=C\C=C\c1ccccc1)c1ccc(Br)cc1	1	0	-1	0	1	0
C(=NOCCc1ccccc1)c1ccncc1	1	1	1.3*	.	1	8
COc1ccc(NC(=O)C=C(C)C)cc1Cl	4.2*	3	-1	3	1	10
COc1ccc(N(CC(=O)NCCc2ccc(Cl)cc2)S(=O)(=O)c2c(C)[nH]c(=O)[nH]c2=O)cc1	-1	0	-1	1	1	0
N#C/C(=C(/O)CSc1ncn[nH]1)c1nc2ccccc2[nH]1	1	6.5*	0	36	0	0
CC(=O)Nc1nc(C)c(-c2csc(Nc3cccc([N+](=O)[O-])c3)n2)s1	-2	-4	-3	-6	-4	2
COc1cccc(/C=N/NC(=O)c2cc3c(OC)cccc3[nH]2)c1OC	-1	0	-1	54*	-1	-6
CN(C)c1ccc(/C=C/c2cccc[n+]2[O-])cc1	1	6.3*	-1	-5	.	5
CC(=O)N1c2ccccc2C(C)(C)C2CCC(C)CC21 (centres undefined)	0	0	-1	0	1	-1
CCOc1ccc(-n2c(=O)c3ccccc3c3ccccc3c2=O)cc1	0	0	-1	-3	4.9*	0
COCCCn1c(=O)/c(=C\c2cccc(OC)c2OC)s/c1=C(/C#N)C(=O)Nc1ccc(C(=O)O)cc1	0	1	-1	6	4.3*	-2
Cc1ccccc1C(=O)O/N=C(\N)c1cccc([N+](=O)[O-])c1	2	4	0	94*	0	9
COC(=O)c1ccccc1NC(=O)c1noc2c1CCC2	0	1	-1	8	-1	1
